Our source for the Inhibition values is ChEMBL document CHEMBL1157539, “Thousands of chemical starting points for antimalarial lead identification” (Nature, 2010).

Assay type in all cases: functional
Assay [1] deals with Plasmodium falciparum. The assay is described as follows: GSK_TCMDC: Inhibition of Plasmodium falciparum 3D7 in whole red blood cells, using parasite LDH activity as an index of growth. Test compounds present at 2uM.
Assay [2] relates to Plasmodium falciparum. The assay is described as follows: GSK_TCMDC: Inhibition of Plasmodium falciparum Dd2 in whole red blood cells, using parasite LDH activity as an index of growth. Test compounds present at 2uM.
Assay [3] deals with HepG2. The assay is described as follows: GSK_TCMDC: Percent inhibition of human HepG2 cell line. Test compounds present at 10uM.

Regarding `CCCn1c(Sc2ccc(C#N)c([N+](=O)[O-])c2)nnc1-c1cc(OC)cc(OC)c1`, the Inhibition (usually the share of the control response that was lost under treatment) in assay [1] is given as 98%; in assay [2], 79%; in assay [3] it was 24%.
For `CC(C)C[C@@H](/C=N/N1CC(=O)NC1=O)NC(=O)[C@H](CC(C)C)NC(=O)c1ccc(OCCN2CCOCC2)cc1`, in that order: 94%, 79% and 11%.
`COc1ccc(N2CCN(CCCCNC(=O)c3ccc(NC(=O)c4cc(C(F)(F)F)cc(C(F)(F)F)c4)cc3)CC2)c(OC)c1`: the Inhibition is 100% in assay [1], 99% in assay [2] and 30% in assay [3].
For `O=C(Nc1ccc(C(F)(F)F)cc1)NC1CCN(CCCCCNC(=O)C2CC2c2ccc(Cl)c(Cl)c2)CC1` (stereo not given), in that order: 100%, 45% and 41%.
Taken in the same sequence, the figures for `CC(C)(CN)c1nc(-c2ccc(Br)c(O)c2)c(-c2ccncc2)[nH]1.Cl` were 96%, 97% and 31%.
For `CCCCOc1ccc(C(O)C(CN2CCCCC2)c2ccccc2)cc1` (stereo not given), in that order: 90%, 84% and 7%.
With `COc1ccc2nccc([C@@H](O)CN3CCC(NCc4ccc5c(c4)sc(=O)n5C)CC3)c2c1.O=C(O)C(=O)O`, the Inhibition in assay [1] was found to be 100%; in assay [2] it was 72%; in assay [3], 10%.
For `COc1ccc2nccc([C@@H](O)CN3CCC(NC(=O)Cc4cc5ccccc5s4)CC3)c2c1`, in that order: 92%, 42% and 16%.
For `Cc1cccc2nc(-c3ccc(-c4ccc(CN5CCN(CCO)CC5)cc4)cc3)[nH]c12.O=C(O)C(F)(F)F`, in that order: 100%, 97% and 20%.
As for `Cc1cccc2nc(-c3cccc(-c4ccc(CNCc5ccc(S(C)(=O)=O)cc5)cc4)c3)[nH]c12.O=C(O)C(F)(F)F`, the figures for the Inhibition in assay [1], in assay [2] and in assay [3] were 100%, 98% and 8%, respectively.
For `Cc1[nH]c(C)c(-c2ccc(-c3ccc(OC(F)(F)F)cc3)nc2)c(=O)c1Cl`, in that order: 95%, 95% and 11%.
`Clc1ccc2c(NN=Cc3cccs3)ccnc2c1`: the Inhibition in assay [1] amounted to 100%; in assay [2], 96%; in assay [3], 0%.
Taken in the same sequence, the figures for `CCCN1CCN(CCCNC(=O)c2cc3c(Cl)nc4ccc(C)cc4c3s2)CC1` were 97%, 27% and 18%.
Consider `O=C(NC1CCN(CCCc2ccccc2)CC1)c1ccc(-c2cccc(C(F)(F)F)c2)s1.O=C(O)C(F)(F)F`, for which the Inhibition in assay [1] was determined as 95%; in assay [2], 47%; in assay [3], 93%.
For `CCN1CCN(CCCCNc2c3ccccc3nc3ccccc23)CC1.Cl`, in that order: 100%, 0% and 22%.
Taken in the same sequence, the figures for `CN(Cc1ccccc1)C1CCN(c2cc(NC(=O)c3cccc(F)c3)ccn2)CC1.O=C(O)C(F)(F)F` were 93%, 3% and 2%.
For the compound `O=C(O)C(F)(F)F.O=C1CCCN1CCCNCc1cccc(-c2ccc(-c3nc4cc(C(F)(F)F)ccc4[nH]3)s2)c1`, the Inhibition was 100% in assay [1], 99% in assay [2] and 19% in assay [3].
For `COc1ccc(-c2nnc(Sc3ccc(C#N)c([N+](=O)[O-])c3)n2CCC(C)C)cc1`, in that order: 89%, 53% and 15%.
Taken in the same sequence, the figures for `CS(=O)(=O)c1ccccc1CNC(=O)c1ccc(-c2cccc(-c3nc4cc(C(F)(F)F)ccc4[nH]3)c2)cc1` were 91%, 4% and 36%.
Turning to `CCCCCCN1CCCN(Cc2ccc(C(=O)Nc3ccc(CC)cc3)cc2)CC1.O=C(O)C(F)(F)F`, the Inhibition came out at 97% in assay [1], 50% in assay [2] and 53% in assay [3].
For `Cc1noc(C)c1CN1CCCN(c2ccc3c(c2)CCN(Cc2ccc(-c4ncc[nH]4)cc2)CC3)CC1`, the Inhibition in assay [1] turned out to be 98%; in assay [2], 39%; in assay [3], 1%.
As to `Cl.Cn1c(/C=C/C(=O)NC2CCC(CCN3CCc4ccc(C#N)cc4CC3)CC2)cc2ccccc21` (stereo not given), the values for the Inhibition in assay [1], in assay [2] and in assay [3] were 100%, 29% and 15%, respectively.
Consider `NC(=O)c1cc2nc(Nc3ccc(F)cc3)nc(Nc3ccc(S(N)(=O)=O)cc3)c2[nH]1.O=CO`, for which the Inhibition worked out at 100% in assay [1], 99% in assay [2] and 2% in assay [3].
Regarding `O=C(Nc1ccc(Cn2ncc(N3CCNCC3)c(Cl)c2=O)cc1)Nc1ccc(-c2ccccc2)cc1.O=C(O)C(F)(F)F`, the Inhibition in assay [1] was found to be 98%; in assay [2] it was 33%; in assay [3] it was 29%.
Taken in the same sequence, the figures for `CC(CN(C)C)Oc1ccc2nc(-c3cccc(OCc4ccccc4)c3)[nH]c2c1C#N` (stereo not given) were 100%, 94% and 57%.
With `O=C(NCc1cccc(F)c1)Nc1ccc(-c2ccc(-c3nc4cc(C(F)(F)F)ccc4[nH]3)cc2)cc1`, the Inhibition turned out to be 100% in assay [1], 24% in assay [2] and 46% in assay [3].
Turning to `CCC(CC)n1c(C)cc2c3c(N)nc(N)nc3ccc21`, the Inhibition came to 95% in assay [1], 95% in assay [2] and 61% in assay [3].
Consider `Cc1cc(N[C@@H](Cc2ccccc2)C(=O)Nc2ccccc2)nc(NCCc2cccs2)n1.O=C(O)C(F)(F)F`, for which the Inhibition in assay [1] was found to be 100%; in assay [2] it was 72%; in assay [3], 0%.
`CCCCC1=CC2C(=O)C(C(=O)OC)=CN=C2C=C1OCc1ccccc1` (stereo not given): the results for the Inhibition in assay [1], in assay [2] and in assay [3] were 99%, 98% and 7%, respectively.
For `CCCC(C)Nc1nc(C)cc(N[C@@H](CC(C)C)C(=O)NC2CCCC2)n1.O=C(O)C(F)(F)F` (stereo not given in full), in that order: 85%, 22% and 6%.
